# In PubChem BioAssay AID686978 (National Center for Advancing Translational Sciences (NCATS), 2013):
# Out of some 420,000 compounds screened, about 64,000 (15%) were called active. About 27% were inconclusive and are not listed. Only a sample is shown. Unmarked numbers belong to inactive results. Calls come from the whole dose curve; as a rule, active = well fitted inhibition curve with a large enough effect; inconclusive = small, poorly fitted or top-dose-only effect; inactive = flat fitted curve, though single readings scatter.
# Experiment: qHTS for Inhibitors of human tyrosyl-DNA phosphodiesterase 1 (TDP1): qHTS in cells in absence of CPT; note: nearly all actives have a fitted effect of over 55% in size
# Conditions: DT40 Tdp1-/- hTDP1 cells, no CPT, ATP luminescence, 48 h; activity change, negative = growth inhibition: at 46.2 µM (top of the series)
# How it was run: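 A cellular qHTS used chicken DT40 cells lacking endogenous Tdp1 but carrying stably transfected human TDP1. Compounds were applied without camptothecin, and cell growth kinetics were judged by ATP-dependent luminescence after ≥48 hr.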
# % is set by controls: 0 for no effect and ±100 for the full control effect; potency is the fitted concentration of half-maximal effect.
Compound,"activity change, negative = growth inhibition",Potency
Cc1ccc(C(=O)O)c(NC=O)c1OCc1ccccc1,34.4%,–
COC(=O)c1ccc(COC(=O)c2cnccn2)cc1,-6.17%,–
COc1cccc(NC(=O)C(Sc2nnnn2C)c2ccccc2)c1 (stereo not drawn),10.7%,–
Cc1ccc(S(=O)(=O)N(C)C)cc1NC(=O)COC(=O)C1COc2ccccc2O1 (stereo not drawn),0.485%,–
COC(=O)[C@@H]1C[C@@]2(O)[C@@H](O)[C@@H](O)[C@@H](O)C[C@H]2N1Cc1ccc(C)s1,-22.7%,–
CNc1nc2c(C)cccn2c(=O)c1C=Nc1ccc(OC)cc1,8.41%,–
COC(=O)C(C)NC(=O)COc1ccc2ccccc2c1 (stereo not drawn),-13.9%,–
Cc1cn(C)c(CC(=O)NCc2ccccc2)c1C(=O)O,10%,–
CCC(C)(C)C1CCC(=NNC(=O)c2ccc(Br)o2)CC1 (stereo not drawn),-31.9%,–
CCCc1nc2c([nH]1)C(c1cccnc1)C(C#N)=C(N)O2 (stereo not drawn),-10.3%,–
CCN(CC)CCCSc1nc2ccccc2s1,-17.6%,–
Cc1ccc(NC(=S)N/N=C2/CCCc3c(C)cc(C)cc32)cc1,-5.78%,–
CCOC(=O)c1cc2c(=O)n3ccccc3nc2n(CC(C)C)c1=NC(=O)c1c(-c2c(F)cccc2Cl)noc1C,–,5.8 µM (active)
Cn1cc(CCC(=O)NC2CC2)c2ccccc21,-0.36%,–
COC(=O)COc1ccc2oc(=O)cc(C)c2c1,-6.39%,–
COc1ccccc1N(CC(=O)NC1CCCC1)C(=O)C1(C)CC(=O)N=C2C=CC(C)=CN21 (stereo not drawn),-26.7%,–
COc1ccc(CN2C(=O)C(CC(=O)NC3CCCCC3)CC(C(=O)N3CCOCC3)=C2C)cc1 (stereo not drawn),-5.23%,–
COc1ccc(N2C(=O)CC(Sc3n[nH]c(-c4ccc(C)cc4)n3)C2=O)cc1 (stereo not drawn),–,10.3 µM (active)
CC(=O)c1sc(N/N=C\c2ccc(C)cc2)nc1C,-6.34%,–
O=S(=O)(Nc1ncccn1)c1ccc(NS(=O)(=O)c2cccc(Cl)c2Cl)cc1,-12.9%,–
Cc1ccc(CNC(=O)Cn2cnc(S(=O)(=O)N3CCCCC3)c2)o1,-18.7%,–
CN(NC(=O)c1ccccc1)c1nc2ccccc2nc1C(F)(F)F,–,7.31 µM (active)

Compound,"activity change, negative = growth inhibition",Potency
CCCc1nn(C)c2c(=O)[nH]c(-c3cc(S(N)(=O)=O)ccc3OCC)nc12,2.45%,–
CC(C)c1cc(Cn2c3ccccc3c(=O)n2C(C)Cn2cc(C3CC3)nn2)on1 (stereo not drawn),6.1%,–
O=c1c(-c2ccc(F)cc2)nc2cnc(N3CCOCC3)nc2n1-c1ccccc1,0.857%,–
CNC(=O)C(=O)N/N=C/c1ccccn1,-13.2%,–
COc1ccccc1-n1c(SCC(=O)O)nc2sc3c(c2c1=O)CCC3,13.9%,–
CCOC(=O)C1CCN(C(=O)C2CCCN(S(=O)(=O)c3ccc(OC)c(Cl)c3)C2)CC1 (stereo not drawn),–,11.6 µM (active)
Cc1ccc(N2NC(=O)/C(=C/C=C/c3ccco3)C2=O)cc1C,-19.4%,–
CC1CC1C(=O)OCC(=O)c1c(N)n(C)c(=O)n(C)c1=O (stereo not drawn),8.67%,–
Cc1cc2nc(C(F)(F)F)cc(-c3cccs3)n2n1,8.66%,–
Cc1nc(SCC(=O)N2CCc3ccccc3C2)c2c(C)c(C)sc2n1,–,16.4 µM (active)
O=C(OCC(=O)N1CCc2ccccc21)C1CCCN1S(=O)(=O)c1ccc(Cl)cc1 (stereo not drawn),-9.63%,–
CCOC(=O)c1ccc(NC(=O)c2c(NCc3cccs3)sc3c2CCCC3)cc1,–,20.6 µM (active)
Cc1cc(C(=O)Nc2c(C)nn(Cc3ccccc3)c2C)on1,3.16%,–
CC(Oc1cccc(Cl)c1)C(=O)NC1CC(C)(C)NC(C)(C)C1 (stereo not drawn),-0.549%,–
CC(=O)Nc1cc(-c2ccc(N3CCN(C)CC3)cc2)cn2c(-c3ccc(F)cc3)cnc12,–,4.61 µM (active)
O=C(CCn1ccc([N+](=O)[O-])n1)Nc1nccs1,-0.635%,–
COCCCNC(=O)CNC(=S)N(Cc1cc(OC)c(OC)c(OC)c1)C1CCCC1,7.92%,–
CCN(CC)c1ccc(C(=O)N/N=C/c2ccc(N3CCOCC3)cc2)cc1,6.01%,–
O=C(c1ccco1)N1CCN(C(=O)C2CC(c3ccc(F)cc3)=NO2)CC1 (stereo not drawn),8.49%,–
CSCCC(NC(=O)COc1ccccc1)C(=O)N(C)CC(=O)Nc1ccc(C)cc1 (stereo not drawn),–,inactive
CC(C)(C)c1ccc(C(CC(=O)O)NS(=O)(=O)Cc2ccccc2)cc1 (stereo not drawn),12.1%,–
CCOc1ccc(CNCCSc2nnnn2C)cc1,2.47%,–

Compound,"activity change, negative = growth inhibition",Potency
COc1ccc(C(=O)N2CCCC(C(=O)c3ccccc3OC)C2)cc1OC (stereo not drawn),15.4%,–
CC1(C)CC(=O)c2cc(C(=O)NCc3ccccc3)c(=O)[nH]c2C1,-21.1%,–
CCOC(=O)c1ccc(NC2Nc3cc(C)nn3S2)cc1 (stereo not drawn),3%,–
Cc1ccc(C(=O)Oc2ccc(C(=S)N3CCOCC3)cc2)cc1,-1.68%,–
Cc1cccc(NC(=O)CSc2nc3c(c(=O)[nH]2)CCCC3)c1C,-8.26%,–
Fc1ccc(CN2CCc3nc(Nc4ccccc4)ncc3C2)cc1F,–,20.6 µM (active)
O=C(NNc1ccccn1)c1ccc(Cl)nc1,-0.0188%,–
O=C(NCc1cccs1)C1CCN(S(=O)(=O)c2ccc3c(c2)OCCO3)CC1,-23.7%,–
O=C1CCN(C(=O)Nc2ccccc2)N1,1.14%,–
COc1cc(OC)cc(-c2nc3ccccc3c(=O)n2NC(=O)c2cccnc2Cl)c1,-13.2%,–
CCCC(=O)NC(=S)Nc1ccc(CN2CCOCC2)cc1,11.6%,–
COc1ccccc1CNC(=O)Cn1cc2c(n1)CCCC2,6.11%,–
Cc1nc2nc(COc3ccccc3)[nH]n2c(=O)c1C,-18.5%,–
CN(CC(=O)Nc1c(Cl)cccc1Cl)C(=O)CC1OC(=O)c2ccccc21 (stereo not drawn),2.57%,–
CCNC(=S)NNC(=O)C1CCN(Cc2ccccc2)CC1,-8.75%,–
COc1ccc(C(=O)COC(=O)c2c(C)noc2C)cc1Cl,-23.2%,–
COc1ccc(CCNc2ncnc3onc(-c4ccc(Cl)cc4)c23)c(OC)c1,–,14.6 µM (active)
Nc1ncnc(Nc2cccc(Cl)c2Cl)n1,24.3%,–
COc1ccc(C(=O)OC(C)C(=O)NC2CCCC2)cc1S(=O)(=O)N1CCOCC1 (stereo not drawn),13.3%,–
O=C(CSc1nnc(Nc2ccccc2)s1)Nc1cccnc1Cl,6.65%,–
CC(=O)c1cccc(OCC(=O)OCC(=O)Nc2cc(S(=O)(=O)N3CCCCC3)ccc2C)c1,5.94%,–
O=C(Cc1ccc([N+](=O)[O-])cc1)Nc1ccc(C(=O)N2CCOCC2)cc1,-10.5%,–

Compound,"activity change, negative = growth inhibition",Potency
COc1cc(CCC(=O)N2CCN(c3ccccc3Cl)CC2)cc(OC)c1OC,–,11.6 µM (active)
COc1cccc(-c2cc3nc4c(c(N5CCC6(CC5)OCCO6)n3n2)CCCC4)c1,–,20.6 µM (active)
CCOC(=O)c1sc2nc(C)nc(SCC(N)=O)c2c1C,2.57%,–
CC(NC(=O)Nc1ccccc1)C(c1cccs1)N1CCN(c2ccccc2)CC1 (stereo not drawn),–,23.1 µM (active)
COc1cc(NC(=O)c2nn(-c3ccc(C)cc3)c(=O)c3c2c2ccccc2n3C)cc(OC)c1OC,-7.67%,–
COCCNc1nc2nonc2nc1N1CCCC1c1nccs1 (stereo not drawn),3.79%,–
O=C(NC(Cc1c[nH]c2ccccc12)C(=O)O)/C(=C/c1ccco1)NC(=O)c1ccccc1 (stereo not drawn),-0.131%,–
COC(=O)c1cccc(NC(=O)CSc2nc(C)cc(=O)[nH]2)c1,1.31%,–
CC(C)NC(=O)NCCCCCCS(C)=O (stereo not drawn),-10.1%,–
CC1(C)CC(=O)C=C(NCCCNC2CCCCC2)C1,-0.22%,–
O=C1C2C3C=CC(C3)C2C(=O)N1c1ccc(S(=O)(=O)Nc2nccs2)cc1 (stereo not drawn),-7.53%,–
Cc1ccc2c(C)c(C(=O)N3CCC(N4CCC(C(=O)NC5CC5)CC4)CC3)oc2c1,-6.02%,–
CCOC(=O)c1c(C)[nH]c(CCC(=O)NCCCN2CCN(c3cc(C)ccc3C)CC2)c1C,–,4.61 µM (active)
CCCc1c(C(=O)N/N=C(\C)CCc2ccc(OC)cc2)nnn1-c1nonc1N,15.5%,–
CC(C)N1C(=O)N(c2ccccc2)C(C)(O)CC1(C)C (stereo not drawn),-9.56%,–
Cc1ccc(O)c(/C=N/NC(=O)COc2ccc3c(C)cc(=O)oc3c2)c1,–,16.4 µM (active)
CCN(CC)C(=O)CSc1nc2ccccc2o1,1.48%,–
COc1cccc(Cn2c(=O)c(-c3ccccc3)nc3cnc(OC)nc32)c1,-1.76%,–
Cc1cccc(-c2nc(SCC(=O)Nc3cc(C)on3)c3c(=O)n(C)c(=O)n(C)c3n2)c1,2.45%,–
O=C(c1ccccc1)c1ccc(OC(=O)N2CCCC2)cc1,-25%,–
CCCCCCCCCCCCN1C(=O)CSC1c1cccnc1 (stereo not drawn),–,16.4 µM (active)
O=C(CSc1nnc(CNC(=O)c2ccccc2)n1-c1ccc(F)cc1)Nc1ccccc1F,-10.5%,–

Compound,"activity change, negative = growth inhibition",Potency
CCCNC(=O)c1c(Cl)cnn1-c1ccc(C)cc1,-16%,–
CCOc1cc(N2CCOCC2)c(OCC)cc1NC(=O)COc1cccc2cccnc12,–,10.3 µM (active)
O=C(OCC(=O)N1CCN(c2ccccc2)CC1)c1ccc([N+](=O)[O-])s1,–,4.61 µM (active)
O=C(CCN1C(=O)c2ccccc2C1=O)Nc1ccncc1,-9.9%,–
COC(=O)[C@@]12C[C@@H](CC(=O)N3CCC(c4ccccc4)CC3)C(=O)N(Cc3ccccc3)C1=CCC(C)(C)C2,–,14.6 µM (active)
S=c1c2[nH]cnc2ncn1CCSc1ncnc2nc[nH]c12,-24.7%,–
COc1ccc(CNC(=O)c2cc3c(=O)[nH]c4ccc(C)cc4c3s2)c(OC)c1,–,20.6 µM (active)
CCOc1ccc(NC(=O)CN(C)C(=O)Cn2c(=O)cnc3ccccc32)cc1OCC,-27.1%,–
CCOC(=O)C1=C(COC(=O)[C@H](C)NS(=O)(=O)c2ccccc2F)NC(=O)NC1C (stereo partly drawn),-3.81%,–
O=C(COC(=O)Cc1ccccc1F)NCCc1ccccc1,4.69%,–
CSC1=NN(c2ccccc2)CN(c2ccccc2)N1C,-24.6%,–
C=CC(=O)c1ccc2ccccc2c1,–,2.31 µM (active)
COc1ccc(S(=O)(=O)N2CCN(C(=O)N(C)C)C2C)cc1 (stereo not drawn),-7.79%,–
CN(C(=O)Nc1ccc(Cl)cc1)n1cnc2ccccc2c1=O,-22.3%,–
N#C/C(=C/c1ccc(-c2ccccc2[N+](=O)[O-])o1)C(=O)NCCN1CCCCC1,-14.1%,–
CC(=C/c1ccccc1)/C=N/NC(=O)c1cc(C)oc1C,-18.6%,–
CC1Cc2cc(/C(O)=C3\C(=O)C(=O)N(CCN4CCOCC4)C3c3ccccc3F)ccc2O1 (stereo not drawn),1.69%,–
Cc1cccc(NC(=O)/C=C/c2ccc3c(c2)OCO3)n1,–,18.4 µM (active)
COc1ccc2[nH]c3c(=O)n(Cc4ccco4)cnc3c2c1,-29.2%,–
COC(=O)C1=C(C(=O)OC)[C@@H]2N(C)c3ccccc3[C@@]23C[C@@H](C(=O)OC)N(C(C)=O)C3=N1,1.75%,–
